Test results: PubChem BioAssay AID1159580 (chemical genetic matrix, 2015)
The whole screen tested about 5,500 compounds, of which about 2,000 (36%) were called active. About 18% were inconclusive and are not listed. No stated cut-off is given here; in the data, active means normalized growth mostly below about 0.91 (no sharp cut-off); inconclusive means no clear call, values can overlap the other calls; inactive means mostly above about 0.92. Some of the results follow.

Test: chemical genetic growth profiling, strain panel (AID 1159580);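 further: tested at 20 µM; growth read once vehicle control cultures reached saturation at 30 °C; 1 = growth at the plate median or of vehicle wells; lower values mean less growth of the strain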
Conditions: S. cerevisiae deletion strains, growth OD

Measured: normalized growth

CCN(CC)[N+]([O-])=NO
inactive: locus YHR030C, strain SLT2, hits give low values 0.974 | locus YHR079C, strain IRE1, hits give low values 0.986 | locus YJL095W, strain BCK1, hits give low values 0.987 | locus YJR066W, strain TOR1, hits give low values 0.931 | locus YLR113W, strain HOG1, hits give low values 0.961 | locus YNL183C, strain NPR1, hits give low values 0.935 | locus YOR231W, strain MKK1, hits give low values 0.966 | locus YPL256C, strain CLN2, hits give low values 0.951
